Experiments:
Experiment in all cases: log2 ratio of Biotin-Ahx-Ub-VS probe labelling (fragment/DMSO); higher = less target engagement (more negative = stronger competition), active = hit call of the paper (q ≤ 0.05, log2 ratio ≤ -1)
Settings in all cases: compound concentration: 200 uM; treatment time: 3 h
[1] = molecular target: T1, USP42 (UniProt Q9H9J4)
T1 sequence (whole entry): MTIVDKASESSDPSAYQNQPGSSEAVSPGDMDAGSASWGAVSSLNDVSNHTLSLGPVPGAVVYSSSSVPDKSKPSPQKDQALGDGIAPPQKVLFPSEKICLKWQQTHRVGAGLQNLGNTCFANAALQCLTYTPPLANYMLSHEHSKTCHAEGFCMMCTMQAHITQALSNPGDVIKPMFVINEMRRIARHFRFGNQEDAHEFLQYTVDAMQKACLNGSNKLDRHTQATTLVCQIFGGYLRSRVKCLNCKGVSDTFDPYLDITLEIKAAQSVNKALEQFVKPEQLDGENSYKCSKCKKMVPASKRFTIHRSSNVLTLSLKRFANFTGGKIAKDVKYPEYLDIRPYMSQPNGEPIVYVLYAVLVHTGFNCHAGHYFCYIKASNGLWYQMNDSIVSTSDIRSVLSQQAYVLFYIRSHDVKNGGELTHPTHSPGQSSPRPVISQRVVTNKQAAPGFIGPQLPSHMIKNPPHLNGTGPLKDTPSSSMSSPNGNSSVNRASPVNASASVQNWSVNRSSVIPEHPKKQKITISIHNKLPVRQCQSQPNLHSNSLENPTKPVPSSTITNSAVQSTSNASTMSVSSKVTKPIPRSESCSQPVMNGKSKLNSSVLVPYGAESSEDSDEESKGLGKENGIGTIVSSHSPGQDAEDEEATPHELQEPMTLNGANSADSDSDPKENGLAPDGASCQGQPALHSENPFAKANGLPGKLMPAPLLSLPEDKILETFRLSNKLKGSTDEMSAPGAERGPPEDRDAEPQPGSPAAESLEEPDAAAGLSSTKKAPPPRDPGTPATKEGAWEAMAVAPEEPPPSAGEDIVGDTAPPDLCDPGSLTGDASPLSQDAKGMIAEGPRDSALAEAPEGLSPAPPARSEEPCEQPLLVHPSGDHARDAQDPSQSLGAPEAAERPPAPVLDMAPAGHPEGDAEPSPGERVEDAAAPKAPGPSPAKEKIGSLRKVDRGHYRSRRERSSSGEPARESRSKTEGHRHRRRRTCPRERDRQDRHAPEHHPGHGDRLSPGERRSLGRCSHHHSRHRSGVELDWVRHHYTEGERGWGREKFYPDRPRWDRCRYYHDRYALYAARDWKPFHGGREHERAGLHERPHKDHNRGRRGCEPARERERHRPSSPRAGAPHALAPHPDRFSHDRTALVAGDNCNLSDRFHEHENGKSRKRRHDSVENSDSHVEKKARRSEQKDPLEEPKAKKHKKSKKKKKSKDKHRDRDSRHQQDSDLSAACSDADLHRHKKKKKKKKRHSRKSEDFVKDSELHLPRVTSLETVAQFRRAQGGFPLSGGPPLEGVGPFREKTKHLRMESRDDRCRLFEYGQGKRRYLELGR
In short: (§1)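 HEK293T lysate (495 µg per sample, in Tris/CHAPS/IGEPAL buffer with protease inhibitors) was treated in triplicate with fragment at 200 µM or with DMSO for 3 h. It was then treated with Biotin-Ahx-Ub-VS (0.5 µM final) for 1 h. Labelled DUBs were NeutrAvidin-enriched, digested with LysC and trypsin, and run by diaPASEF LC-MS/MS. Spectronaut label-free quantities were global-median-normalised. Values are average log2 ratios fragment/DMSO by unpaired t-test, using proteins with ≥2 unique peptides.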

[2] = molecular target: USP46 (UniProt P62068)
USP46, sequence (P62068 whole entry): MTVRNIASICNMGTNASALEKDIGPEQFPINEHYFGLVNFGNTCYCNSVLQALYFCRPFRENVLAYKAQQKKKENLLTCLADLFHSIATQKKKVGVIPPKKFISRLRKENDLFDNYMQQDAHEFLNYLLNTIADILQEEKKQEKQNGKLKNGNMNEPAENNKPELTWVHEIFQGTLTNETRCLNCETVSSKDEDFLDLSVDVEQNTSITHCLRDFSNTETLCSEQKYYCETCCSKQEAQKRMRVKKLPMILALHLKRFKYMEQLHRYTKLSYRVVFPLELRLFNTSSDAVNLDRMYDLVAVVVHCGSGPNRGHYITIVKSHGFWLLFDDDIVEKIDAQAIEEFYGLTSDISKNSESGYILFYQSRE
In short: as §1

[3] = molecular target: T2, USP47 (UniProt Q96K76)
T2 sequence (whole entry): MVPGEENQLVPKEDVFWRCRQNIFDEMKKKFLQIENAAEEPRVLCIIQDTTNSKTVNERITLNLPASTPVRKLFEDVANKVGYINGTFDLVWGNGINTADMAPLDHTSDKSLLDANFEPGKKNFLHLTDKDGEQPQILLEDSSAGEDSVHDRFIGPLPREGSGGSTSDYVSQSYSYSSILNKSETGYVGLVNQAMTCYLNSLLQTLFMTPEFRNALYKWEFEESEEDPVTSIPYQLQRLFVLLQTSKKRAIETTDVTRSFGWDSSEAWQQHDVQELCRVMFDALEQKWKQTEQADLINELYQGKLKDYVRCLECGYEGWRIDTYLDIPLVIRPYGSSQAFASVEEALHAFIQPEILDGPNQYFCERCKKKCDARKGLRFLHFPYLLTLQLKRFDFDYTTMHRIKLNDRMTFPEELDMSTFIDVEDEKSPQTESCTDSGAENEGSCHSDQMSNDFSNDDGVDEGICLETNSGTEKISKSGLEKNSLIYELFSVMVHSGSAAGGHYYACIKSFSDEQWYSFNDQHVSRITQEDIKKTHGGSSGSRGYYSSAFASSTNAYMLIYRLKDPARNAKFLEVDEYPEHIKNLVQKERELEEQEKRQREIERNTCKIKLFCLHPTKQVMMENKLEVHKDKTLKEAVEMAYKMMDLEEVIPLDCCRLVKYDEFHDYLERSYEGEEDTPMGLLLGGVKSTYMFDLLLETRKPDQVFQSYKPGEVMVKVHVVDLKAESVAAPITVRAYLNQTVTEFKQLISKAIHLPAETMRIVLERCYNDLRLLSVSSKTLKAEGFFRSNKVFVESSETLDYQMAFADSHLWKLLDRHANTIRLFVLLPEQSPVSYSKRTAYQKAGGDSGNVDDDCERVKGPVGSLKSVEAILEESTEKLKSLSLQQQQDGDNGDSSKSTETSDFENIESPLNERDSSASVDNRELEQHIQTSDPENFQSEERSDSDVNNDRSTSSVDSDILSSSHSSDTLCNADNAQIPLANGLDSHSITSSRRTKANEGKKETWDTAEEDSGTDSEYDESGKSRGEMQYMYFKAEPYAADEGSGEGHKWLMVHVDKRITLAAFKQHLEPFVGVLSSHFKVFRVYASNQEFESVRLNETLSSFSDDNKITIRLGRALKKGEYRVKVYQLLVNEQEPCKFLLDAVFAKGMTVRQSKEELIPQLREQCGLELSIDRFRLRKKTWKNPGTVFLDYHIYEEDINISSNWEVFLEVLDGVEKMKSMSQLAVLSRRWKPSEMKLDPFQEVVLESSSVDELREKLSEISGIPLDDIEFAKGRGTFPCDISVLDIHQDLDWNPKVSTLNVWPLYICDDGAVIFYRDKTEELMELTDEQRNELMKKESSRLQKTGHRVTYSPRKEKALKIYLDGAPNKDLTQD
In short: as §1

[4] = molecular target: T3, USP48 (UniProt Q86UV5)
T3 sequence (whole entry): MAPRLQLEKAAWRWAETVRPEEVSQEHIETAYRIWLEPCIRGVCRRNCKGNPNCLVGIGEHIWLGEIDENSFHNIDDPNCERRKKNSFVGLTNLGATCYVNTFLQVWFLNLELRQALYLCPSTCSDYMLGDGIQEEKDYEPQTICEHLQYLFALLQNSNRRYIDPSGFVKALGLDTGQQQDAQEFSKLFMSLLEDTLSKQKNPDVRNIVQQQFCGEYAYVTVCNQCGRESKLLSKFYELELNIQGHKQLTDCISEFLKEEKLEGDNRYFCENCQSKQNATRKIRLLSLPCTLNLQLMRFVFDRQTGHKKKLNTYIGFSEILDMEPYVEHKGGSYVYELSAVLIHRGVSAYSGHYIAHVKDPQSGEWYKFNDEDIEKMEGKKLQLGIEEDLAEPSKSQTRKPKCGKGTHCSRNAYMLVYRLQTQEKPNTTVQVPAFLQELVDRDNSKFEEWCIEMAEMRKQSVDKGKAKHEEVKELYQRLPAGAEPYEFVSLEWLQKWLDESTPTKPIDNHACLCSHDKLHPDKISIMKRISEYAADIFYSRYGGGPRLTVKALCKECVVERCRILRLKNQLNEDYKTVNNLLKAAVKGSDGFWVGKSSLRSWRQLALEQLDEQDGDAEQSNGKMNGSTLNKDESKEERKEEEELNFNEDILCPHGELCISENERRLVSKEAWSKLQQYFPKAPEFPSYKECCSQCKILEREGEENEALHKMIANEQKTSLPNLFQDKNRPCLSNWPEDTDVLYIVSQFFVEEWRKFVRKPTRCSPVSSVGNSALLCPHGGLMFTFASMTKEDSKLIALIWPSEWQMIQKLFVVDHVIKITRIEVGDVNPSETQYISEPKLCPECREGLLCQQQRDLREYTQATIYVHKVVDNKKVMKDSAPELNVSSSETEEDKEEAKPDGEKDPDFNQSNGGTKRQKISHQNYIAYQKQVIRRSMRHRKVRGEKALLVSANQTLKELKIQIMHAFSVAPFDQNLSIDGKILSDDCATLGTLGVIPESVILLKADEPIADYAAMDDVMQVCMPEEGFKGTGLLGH
In short: as §1

[5] = molecular target: T4, USP5 (UniProt P45974)
T4 sequence (whole entry): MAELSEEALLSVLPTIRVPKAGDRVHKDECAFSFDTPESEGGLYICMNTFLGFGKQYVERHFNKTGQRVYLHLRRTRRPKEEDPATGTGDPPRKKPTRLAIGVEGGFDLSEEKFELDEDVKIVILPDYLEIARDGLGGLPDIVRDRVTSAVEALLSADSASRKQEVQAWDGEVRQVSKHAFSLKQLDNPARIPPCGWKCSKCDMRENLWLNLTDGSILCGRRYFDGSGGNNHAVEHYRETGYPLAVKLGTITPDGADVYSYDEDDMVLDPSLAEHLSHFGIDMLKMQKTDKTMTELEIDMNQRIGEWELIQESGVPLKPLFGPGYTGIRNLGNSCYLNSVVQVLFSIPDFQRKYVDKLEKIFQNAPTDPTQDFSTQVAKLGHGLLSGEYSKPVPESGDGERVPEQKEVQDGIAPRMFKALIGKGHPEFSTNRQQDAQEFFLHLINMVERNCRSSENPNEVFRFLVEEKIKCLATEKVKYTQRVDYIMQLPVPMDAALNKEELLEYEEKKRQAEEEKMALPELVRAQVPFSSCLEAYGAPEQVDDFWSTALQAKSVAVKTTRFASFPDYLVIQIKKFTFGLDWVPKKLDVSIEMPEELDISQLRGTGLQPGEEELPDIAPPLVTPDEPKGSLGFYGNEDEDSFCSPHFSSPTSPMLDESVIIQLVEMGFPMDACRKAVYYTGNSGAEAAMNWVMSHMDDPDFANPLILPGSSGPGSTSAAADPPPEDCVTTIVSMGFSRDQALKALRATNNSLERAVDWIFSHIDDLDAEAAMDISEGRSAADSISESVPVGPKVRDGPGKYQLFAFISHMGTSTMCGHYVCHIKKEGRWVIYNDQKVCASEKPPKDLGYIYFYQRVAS
In short: as §1

[6] = molecular target: USP54 (UniProt Q70EL1)
USP54, sequence (Q70EL1 whole entry): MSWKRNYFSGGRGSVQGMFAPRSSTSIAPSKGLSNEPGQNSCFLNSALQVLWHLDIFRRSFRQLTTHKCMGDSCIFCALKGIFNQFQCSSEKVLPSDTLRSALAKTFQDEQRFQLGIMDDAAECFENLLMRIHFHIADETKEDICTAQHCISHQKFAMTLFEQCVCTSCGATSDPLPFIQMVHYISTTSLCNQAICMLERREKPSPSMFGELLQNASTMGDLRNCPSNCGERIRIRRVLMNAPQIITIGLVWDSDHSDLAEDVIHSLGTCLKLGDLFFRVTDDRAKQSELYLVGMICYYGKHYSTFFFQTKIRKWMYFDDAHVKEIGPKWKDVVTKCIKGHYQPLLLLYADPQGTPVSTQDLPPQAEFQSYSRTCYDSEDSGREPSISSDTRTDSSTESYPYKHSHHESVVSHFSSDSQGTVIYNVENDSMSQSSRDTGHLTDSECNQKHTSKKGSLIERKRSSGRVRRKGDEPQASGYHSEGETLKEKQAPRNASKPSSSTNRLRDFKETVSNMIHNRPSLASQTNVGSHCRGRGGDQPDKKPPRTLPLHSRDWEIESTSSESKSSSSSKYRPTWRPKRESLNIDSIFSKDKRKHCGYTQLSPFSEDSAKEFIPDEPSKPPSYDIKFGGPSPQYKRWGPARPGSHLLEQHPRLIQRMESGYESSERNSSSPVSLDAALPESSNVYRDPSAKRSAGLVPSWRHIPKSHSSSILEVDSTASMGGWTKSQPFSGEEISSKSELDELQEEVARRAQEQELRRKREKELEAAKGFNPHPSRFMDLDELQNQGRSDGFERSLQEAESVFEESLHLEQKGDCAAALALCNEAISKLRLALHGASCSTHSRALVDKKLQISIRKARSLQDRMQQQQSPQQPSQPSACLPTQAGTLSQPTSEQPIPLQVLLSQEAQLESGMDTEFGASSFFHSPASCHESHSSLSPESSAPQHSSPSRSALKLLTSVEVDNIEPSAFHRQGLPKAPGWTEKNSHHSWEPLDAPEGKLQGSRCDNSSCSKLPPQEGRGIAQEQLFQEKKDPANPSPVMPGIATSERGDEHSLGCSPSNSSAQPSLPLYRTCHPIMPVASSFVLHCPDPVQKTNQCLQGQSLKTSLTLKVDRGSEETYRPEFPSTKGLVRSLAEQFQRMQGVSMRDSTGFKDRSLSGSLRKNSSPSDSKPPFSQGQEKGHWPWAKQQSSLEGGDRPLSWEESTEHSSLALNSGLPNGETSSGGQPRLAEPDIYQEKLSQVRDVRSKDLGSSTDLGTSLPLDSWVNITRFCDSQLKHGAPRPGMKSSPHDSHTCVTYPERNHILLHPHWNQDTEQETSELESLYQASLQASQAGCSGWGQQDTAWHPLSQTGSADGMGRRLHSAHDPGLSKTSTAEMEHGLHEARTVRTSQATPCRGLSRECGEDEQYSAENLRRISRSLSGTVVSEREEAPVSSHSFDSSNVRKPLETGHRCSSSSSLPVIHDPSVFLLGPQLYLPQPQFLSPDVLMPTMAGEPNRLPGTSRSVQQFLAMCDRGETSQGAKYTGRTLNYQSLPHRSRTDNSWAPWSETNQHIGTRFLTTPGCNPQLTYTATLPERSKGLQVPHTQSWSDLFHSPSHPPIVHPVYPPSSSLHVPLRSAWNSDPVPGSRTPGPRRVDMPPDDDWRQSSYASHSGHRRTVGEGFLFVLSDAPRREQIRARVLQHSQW
In short: as §1

[7] = molecular target: USP7 (UniProt Q93009)
In short: as §1

[8] = molecular target: T5, USP8 (UniProt P40818)
T5 sequence (whole entry): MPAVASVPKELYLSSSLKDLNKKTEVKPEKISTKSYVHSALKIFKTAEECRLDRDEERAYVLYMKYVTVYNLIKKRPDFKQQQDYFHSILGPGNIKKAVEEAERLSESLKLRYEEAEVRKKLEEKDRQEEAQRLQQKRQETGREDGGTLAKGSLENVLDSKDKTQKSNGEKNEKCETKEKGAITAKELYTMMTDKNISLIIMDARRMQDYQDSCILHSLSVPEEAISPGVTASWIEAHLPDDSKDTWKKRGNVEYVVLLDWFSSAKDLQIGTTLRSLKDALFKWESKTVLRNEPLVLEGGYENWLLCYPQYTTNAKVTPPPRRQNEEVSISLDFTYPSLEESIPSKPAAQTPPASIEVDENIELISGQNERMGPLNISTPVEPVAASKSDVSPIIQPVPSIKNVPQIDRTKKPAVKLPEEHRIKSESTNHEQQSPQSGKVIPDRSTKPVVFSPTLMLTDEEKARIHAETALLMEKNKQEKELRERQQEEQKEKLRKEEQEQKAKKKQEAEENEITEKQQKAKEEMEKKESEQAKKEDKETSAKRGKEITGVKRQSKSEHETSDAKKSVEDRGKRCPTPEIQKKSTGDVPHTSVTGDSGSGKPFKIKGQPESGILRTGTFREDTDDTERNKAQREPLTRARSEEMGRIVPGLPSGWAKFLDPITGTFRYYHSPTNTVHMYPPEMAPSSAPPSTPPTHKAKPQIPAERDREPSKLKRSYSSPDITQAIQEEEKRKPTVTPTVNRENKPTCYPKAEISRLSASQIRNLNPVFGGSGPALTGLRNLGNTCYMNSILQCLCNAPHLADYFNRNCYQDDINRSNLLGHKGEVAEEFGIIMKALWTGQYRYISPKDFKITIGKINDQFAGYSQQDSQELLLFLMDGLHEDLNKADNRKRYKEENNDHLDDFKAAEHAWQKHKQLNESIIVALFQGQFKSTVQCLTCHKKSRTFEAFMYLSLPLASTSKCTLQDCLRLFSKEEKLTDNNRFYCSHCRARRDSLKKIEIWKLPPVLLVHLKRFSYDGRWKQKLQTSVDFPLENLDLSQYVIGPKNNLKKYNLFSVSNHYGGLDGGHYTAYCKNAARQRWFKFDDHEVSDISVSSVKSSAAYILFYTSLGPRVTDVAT
In short: as §1

[9] = molecular target: USP9X (UniProt Q93008)
USP9X, sequence (Q93008 whole entry): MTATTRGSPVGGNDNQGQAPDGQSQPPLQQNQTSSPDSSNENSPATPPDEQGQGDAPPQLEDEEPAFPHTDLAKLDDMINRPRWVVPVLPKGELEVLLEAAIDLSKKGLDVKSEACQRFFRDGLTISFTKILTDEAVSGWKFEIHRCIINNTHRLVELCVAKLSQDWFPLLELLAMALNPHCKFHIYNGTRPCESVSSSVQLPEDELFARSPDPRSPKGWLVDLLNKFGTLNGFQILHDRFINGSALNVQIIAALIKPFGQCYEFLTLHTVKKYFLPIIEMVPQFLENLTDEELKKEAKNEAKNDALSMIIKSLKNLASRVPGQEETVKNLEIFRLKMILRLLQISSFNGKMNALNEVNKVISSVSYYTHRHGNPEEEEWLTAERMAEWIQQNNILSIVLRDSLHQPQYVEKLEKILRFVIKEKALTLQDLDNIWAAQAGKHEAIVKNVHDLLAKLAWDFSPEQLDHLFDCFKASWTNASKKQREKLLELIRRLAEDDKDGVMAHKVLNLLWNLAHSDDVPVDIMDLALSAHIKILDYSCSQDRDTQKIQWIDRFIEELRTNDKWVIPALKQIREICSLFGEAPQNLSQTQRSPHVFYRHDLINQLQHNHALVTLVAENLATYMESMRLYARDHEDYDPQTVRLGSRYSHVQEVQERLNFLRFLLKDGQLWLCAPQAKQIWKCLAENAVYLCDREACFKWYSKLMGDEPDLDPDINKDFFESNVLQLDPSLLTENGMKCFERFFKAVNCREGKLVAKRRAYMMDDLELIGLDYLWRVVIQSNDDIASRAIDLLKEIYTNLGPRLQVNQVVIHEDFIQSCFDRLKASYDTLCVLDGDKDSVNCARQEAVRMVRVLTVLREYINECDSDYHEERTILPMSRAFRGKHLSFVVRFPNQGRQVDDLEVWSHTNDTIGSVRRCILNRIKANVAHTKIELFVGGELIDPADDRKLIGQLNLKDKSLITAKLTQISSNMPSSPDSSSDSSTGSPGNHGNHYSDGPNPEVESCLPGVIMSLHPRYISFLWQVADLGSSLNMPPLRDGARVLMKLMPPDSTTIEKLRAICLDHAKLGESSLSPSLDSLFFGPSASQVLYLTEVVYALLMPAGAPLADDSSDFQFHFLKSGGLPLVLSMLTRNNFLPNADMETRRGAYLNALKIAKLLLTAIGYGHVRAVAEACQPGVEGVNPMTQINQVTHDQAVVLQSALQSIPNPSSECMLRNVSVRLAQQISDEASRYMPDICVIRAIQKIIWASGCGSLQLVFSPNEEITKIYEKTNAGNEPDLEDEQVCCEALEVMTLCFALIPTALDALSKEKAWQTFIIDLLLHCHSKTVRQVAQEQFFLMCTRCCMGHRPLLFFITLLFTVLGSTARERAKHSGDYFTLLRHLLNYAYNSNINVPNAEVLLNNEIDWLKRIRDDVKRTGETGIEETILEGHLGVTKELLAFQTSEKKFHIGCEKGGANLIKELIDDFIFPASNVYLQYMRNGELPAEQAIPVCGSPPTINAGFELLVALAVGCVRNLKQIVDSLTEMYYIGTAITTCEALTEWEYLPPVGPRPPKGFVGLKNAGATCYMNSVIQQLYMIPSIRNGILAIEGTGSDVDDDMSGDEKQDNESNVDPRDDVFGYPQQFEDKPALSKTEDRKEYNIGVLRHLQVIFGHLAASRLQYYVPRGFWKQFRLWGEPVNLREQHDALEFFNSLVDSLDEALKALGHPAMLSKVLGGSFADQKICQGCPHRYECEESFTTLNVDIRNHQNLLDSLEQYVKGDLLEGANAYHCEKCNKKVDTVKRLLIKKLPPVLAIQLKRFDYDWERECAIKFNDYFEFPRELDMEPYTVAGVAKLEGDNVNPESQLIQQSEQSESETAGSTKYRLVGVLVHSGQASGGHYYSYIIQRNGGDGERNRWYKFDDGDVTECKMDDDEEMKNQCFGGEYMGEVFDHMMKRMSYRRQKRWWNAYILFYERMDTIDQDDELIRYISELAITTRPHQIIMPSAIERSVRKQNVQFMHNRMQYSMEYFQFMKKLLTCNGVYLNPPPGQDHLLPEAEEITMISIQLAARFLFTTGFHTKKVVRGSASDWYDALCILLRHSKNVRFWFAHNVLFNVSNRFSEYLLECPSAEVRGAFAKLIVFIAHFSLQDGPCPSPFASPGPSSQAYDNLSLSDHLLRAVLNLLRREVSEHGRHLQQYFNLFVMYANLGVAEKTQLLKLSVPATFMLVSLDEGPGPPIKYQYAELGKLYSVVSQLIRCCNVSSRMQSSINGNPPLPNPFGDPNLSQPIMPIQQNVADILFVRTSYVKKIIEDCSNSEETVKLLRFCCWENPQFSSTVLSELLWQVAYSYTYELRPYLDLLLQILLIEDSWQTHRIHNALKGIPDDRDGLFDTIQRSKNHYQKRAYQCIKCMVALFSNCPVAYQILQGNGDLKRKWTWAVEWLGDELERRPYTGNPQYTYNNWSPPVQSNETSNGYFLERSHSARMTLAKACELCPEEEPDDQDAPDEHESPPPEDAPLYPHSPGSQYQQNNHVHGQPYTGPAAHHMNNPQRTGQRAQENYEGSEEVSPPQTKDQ
In short: as §1

[10] = molecular target: UniProt O00487
UniProt O00487, sequence (O00487 whole entry): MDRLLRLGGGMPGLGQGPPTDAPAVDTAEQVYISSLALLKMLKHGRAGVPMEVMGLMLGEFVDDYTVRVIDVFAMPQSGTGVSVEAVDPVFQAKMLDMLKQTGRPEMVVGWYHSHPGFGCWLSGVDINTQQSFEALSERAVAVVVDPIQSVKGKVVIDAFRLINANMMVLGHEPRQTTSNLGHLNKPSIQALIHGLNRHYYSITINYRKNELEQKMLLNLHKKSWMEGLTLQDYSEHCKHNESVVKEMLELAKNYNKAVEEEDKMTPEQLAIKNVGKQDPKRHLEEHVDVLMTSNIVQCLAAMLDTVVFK
In short: as §1

Measured: log2 ratio of Biotin-Ahx-Ub-VS probe labelling

O=C(CCl)N(C1CCCC1)C1CCS(=O)(=O)C1 (stereo not given)
inactive: [1] 0.228 | [2] -0.0761 | [3] -0.442 | [5] 0.124 | [6] -0.384 | [7] -0.798 | [8] 0.0542 | [9] -0.0338 | [10] -0.119
active: [4] -1.18
